Test [1] in a line: viability loss with induced miR-34 in A549 – imaging, A549 dox-inducible miR-34, nuclei and caspase counts, primary screen (AID 1347080;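 active = compounds whose cell count with miR-34 switched on is under 0.7 times the count with it off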). The following applies: A549 miR-34 inducible, Hoechst nuclei count, 48 h.
Test [2] is described as follows: MELAS cybrid and Rieske KO viability enhancers – cell-based, MELAS cybrids, Rieske KO mouse fibroblasts, CellTiter-Glo, primary screen (AID 1508586;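 active = mean z-score across replicates of 1.96 or higher in either the MELAS or the Rieske mutant cell line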;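 note: z relative to plate mean and SD of compound and empty wells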). The conditions noted are these: low glucose. For orientation: Cellular ATP, detected with luciferase, serves as a proxy for viable cell number.
A short description of test [3]: drug combination growth inhibition, ovarian cancer – cell-based, oncology-focused library, rucaparib conditional, profiling panel (AID 1508598). The following applies: patient-derived ovarian cancer cells, CellTiter-Glo viability, 144 h, stronger effect = lower value.
A short description of test [4]: galactose survival enhancers in mitochondrial complex I cybrids – cell-based, galactose medium, ATP luminescence, primary screen (AID 1645843;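 active = z-score of at least 1.8 in each of two replicates, scored against plate mean and spread of sample wells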;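 note: positive z means more ATP and so rescue of galactose-driven cybrid death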). The following applies: complex I mutant cybrid cells, 72 h, stronger effect = higher value.
Where [5] appears, read: stronger effect = lower value, cell number ratio, induced over uninduced.
[6] abbreviates: measured here: relative caspase fold change +Dox/-Dox.
Setting [7] is: measured here: total cells with miR-34 induction, stronger effect = lower value.
Setting [8] is: measured here: total cells without miR-34 induction.
The mark [9] stands for this setting: MELAS cybrid survival, CellTiter-Glo 48 h, stronger effect = higher value.
[10] abbreviates: Rieske KO mouse fibroblast survival, CellTiter-Glo 72 h.

This note sets out measurements from PubChem BioAssay.

Where “and” joins values, the source holds several entries; their conditions need not be identical. Equal entries are not always repeated. Calls of active or inactive are those of the source.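 Rule for the calls, unless noted: active = normalized viability below 100% at a tested concentration; inactive = the rest.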

Usually viability stands for a read-out of living cells in per cent, often relative to untreated cells. Turning to `CC(C)(C)C(=O)Nc1ccc2c(c1)C(=O)C(=O)c1ccccc1-2`, the fold change in test [1] (setting [5]) was 1.31 (inactive); in test [1] (setting [6]) it was 0.69. The figures for the cell count in test [1] (setting [7]) and in test [1] (setting [8]) were 833 and 636, respectively. Also, the z-score was 0.258 (inactive) in test [2] (setting [9]) and -7.92 in test [2] (setting [10]). The viability in test [3] (at 0.000305 µM, OCI-C5x cells, with rucaparib 10 µM, 100% = cells with rucaparib alone) is 109% (inactive); in test [3] (at 0.000305 µM, OCI-C5x cells, without rucaparib), 109% (inactive); in test [3] (at 0.000305 µM, OCI-P5x cells, with rucaparib 20 µM, 100% = cells with rucaparib alone), 95.2% (active); in test [3] (at 0.000305 µM, OCI-P5x cells, without rucaparib) it was 90.7% (active); in test [3] (at 0.00122 µM, OCI-C5x cells, with rucaparib 10 µM, 100% = cells with rucaparib alone) it was 127% (inactive); in test [3] (at 0.00122 µM, OCI-C5x cells, without rucaparib), 103% (inactive). The viability in test [3] (at 0.00122 µM, OCI-P5x cells, with rucaparib 20 µM, 100% = cells with rucaparib alone) is 99.1% (active); in test [3] (at 0.00122 µM, OCI-P5x cells, without rucaparib), 91.1% (active); in test [3] (at 0.00488 µM, OCI-C5x cells, with rucaparib 10 µM, 100% = cells with rucaparib alone) it was 116% (inactive); in test [3] (at 0.00488 µM, OCI-C5x cells, without rucaparib) it was 114% (inactive); in test [3] (at 0.00488 µM, OCI-P5x cells, with rucaparib 20 µM, 100% = cells with rucaparib alone) it was 78.7% (active); in test [3] (at 0.00488 µM, OCI-P5x cells, without rucaparib) it was 63.1% (active). Also, the viability in test [3] (at 0.0195 µM, OCI-C5x cells, with rucaparib 10 µM, 100% = cells with rucaparib alone) was 119% (inactive); in test [3] (at 0.0195 µM, OCI-C5x cells, without rucaparib) it was 112% (inactive); in test [3] (at 0.0195 µM, OCI-P5x cells, with rucaparib 20 µM, 100% = cells with rucaparib alone), 79% (active); in test [3] (at 0.0195 µM, OCI-P5x cells, without rucaparib), 64.3% (active); in test [3] (at 0.0781 µM, OCI-C5x cells, with rucaparib 10 µM, 100% = cells with rucaparib alone), 118% (inactive); in test [3] (at 0.0781 µM, OCI-C5x cells, without rucaparib), 113% (inactive). The viability was 63.5% (active) in test [3] (at 0.0781 µM, OCI-P5x cells, with rucaparib 20 µM, 100% = cells with rucaparib alone); 45.6% (active) in test [3] (at 0.0781 µM, OCI-P5x cells, without rucaparib); 81.1% (active) in test [3] (at 0.313 µM, OCI-C5x cells, with rucaparib 10 µM, 100% = cells with rucaparib alone); 112% (inactive) in test [3] (at 0.313 µM, OCI-C5x cells, without rucaparib); 29.6% (active) in test [3] (at 0.313 µM, OCI-P5x cells, with rucaparib 20 µM, 100% = cells with rucaparib alone); 18.8% (active) in test [3] (at 0.313 µM, OCI-P5x cells, without rucaparib). For the same compound, the viability in test [3] (at 1.25 µM, OCI-C5x cells, with rucaparib 10 µM, 100% = cells with rucaparib alone) is 114% (inactive); in test [3] (at 1.25 µM, OCI-C5x cells, without rucaparib), 113% (inactive); in test [3] (at 1.25 µM, OCI-P5x cells, with rucaparib 20 µM, 100% = cells with rucaparib alone), 103% (inactive); in test [3] (at 1.25 µM, OCI-P5x cells, without rucaparib), 104% (inactive); in test [3] (at 5 µM, OCI-C5x cells, with rucaparib 10 µM, 100% = cells with rucaparib alone), 70.9% (active); in test [3] (at 5 µM, OCI-C5x cells, without rucaparib), 107% (inactive). For the same compound, the viability in test [3] (at 5 µM, OCI-P5x cells, with rucaparib 20 µM, 100% = cells with rucaparib alone) was 2.26% (active); in test [3] (at 5 µM, OCI-P5x cells, without rucaparib), 7.62% (active).

Turning to `CNc1nc(-c2cccc(OC)c2)ncc1F`, the fold change in test [1] (setting [5]) is 0.868 (inactive); in test [1] (setting [6]) it was 1.04. Moreover, the cell count in test [1] (setting [7]) worked out at 8700; in test [1] (setting [8]) it was 10000. Further, the z-score in test [2] (setting [9]) is 0.0888 (inactive); in test [2] (setting [10]), -0.0676; in test [4], -0.485 (inactive).

On to `CC1OC(OCC2OC(Oc3c(-c4ccc(O)c(O)c4)oc4cc(O)cc(O)c4c3=O)C(O)C(O)C2O)C(O)C(O)C1O` (configuration not stated), for which the fold change in test [1] (setting [5]) was 0.944 (inactive) and 0.91 (inactive); in test [1] (setting [6]), 1.42 and 0.851. Moreover, the cell count in test [1] (setting [7]) was 10400 and 8400; in test [1] (setting [8]), 11000 and 9230. In addition, the z-score in test [2] (setting [9]) was -0.328 (inactive); in test [2] (setting [10]) it was -0.0914; in test [4], 0.225 (inactive).
